Laboratory results taken from the supplement of paper PMC3334620.
In all, about 33,000 sequences were measured (“E-score (-0.5 to 0.5)”: median about -0.012, highest 2% from about 0.29 on). This excerpt belongs to a sample that is enriched for the highest values.

Target: T1, Ybr033w (UniProt P38073)
T1 sequence: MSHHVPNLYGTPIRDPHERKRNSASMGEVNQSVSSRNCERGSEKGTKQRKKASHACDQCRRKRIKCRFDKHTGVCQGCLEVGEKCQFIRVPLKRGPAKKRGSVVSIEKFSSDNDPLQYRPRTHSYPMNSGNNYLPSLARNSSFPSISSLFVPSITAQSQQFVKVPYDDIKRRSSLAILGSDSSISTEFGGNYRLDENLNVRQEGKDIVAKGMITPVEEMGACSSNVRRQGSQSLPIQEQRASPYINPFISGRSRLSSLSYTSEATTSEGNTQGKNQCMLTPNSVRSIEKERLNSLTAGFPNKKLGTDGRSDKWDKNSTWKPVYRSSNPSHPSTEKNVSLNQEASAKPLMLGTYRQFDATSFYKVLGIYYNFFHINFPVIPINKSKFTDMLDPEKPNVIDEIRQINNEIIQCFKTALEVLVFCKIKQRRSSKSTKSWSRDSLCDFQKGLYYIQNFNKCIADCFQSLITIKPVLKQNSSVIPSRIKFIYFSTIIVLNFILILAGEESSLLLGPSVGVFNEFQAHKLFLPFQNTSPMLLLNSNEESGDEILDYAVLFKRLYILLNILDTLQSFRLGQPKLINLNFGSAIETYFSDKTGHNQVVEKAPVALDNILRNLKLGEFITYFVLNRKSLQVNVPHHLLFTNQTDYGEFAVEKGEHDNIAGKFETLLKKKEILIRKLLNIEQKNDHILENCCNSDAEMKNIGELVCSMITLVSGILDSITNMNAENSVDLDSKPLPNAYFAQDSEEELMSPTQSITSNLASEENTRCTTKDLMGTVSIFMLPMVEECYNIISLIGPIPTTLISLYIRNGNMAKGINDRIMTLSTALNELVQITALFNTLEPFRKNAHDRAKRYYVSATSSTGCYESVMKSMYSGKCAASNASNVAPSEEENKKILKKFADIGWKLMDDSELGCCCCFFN
Test: PBM E-score (8-mer binding enrichment) (E-score (-0.5 to 0.5)); higher = stronger / more preferred TF binding
Conditions: protein concentration: 200 nM; construct: GST-full length
Method in brief: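 E-scores (a modified Wilcoxon-Mann-Whitney statistic) were assigned by the Universal PBM Analysis Suite to every ungapped eight-base word pooled with its reverse complement. The input came from universal all-10-mer Agilent arrays made double-stranded by primer extension and probed with GST-tagged yeast transcription factors at about 100-200 nM. Fluorescent anti-GST detected bound protein, and masliner normalised the scans.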

Row | Sequence | PBM E-score
1 | AGCATACG | -0.0246
2 | ATTAATTG | 0.268
3 | ACCTTCCG | -0.032
4 | AATCGAAG | 0.108
5 | GAGTATCA | 0.0233
6 | ATTCCCCA | -0.0626
7 | AATGATCT | 0.157
8 | AGGTGCAG | -0.186
9 | CATTCGCG | 0.0443
10 | ATCGACAC | -0.0724
11 | AAAAATAT | 0.349
12 | AATATCGA | 0.164
13 | CTTCGTAC | -0.103
14 | ATTGAAAC | 0.164
15 | AATCTTCA | 0.318
16 | AATTGTTA | 0.314
17 | AAGATTAG | 0.219
18 | ATTTACCG | 0.132
19 | ATATTACC | 0.227
20 | AGAAATAA | 0.36
21 | CCTAGATA | -0.0707
22 | CAGTTATC | -0.0111
23 | AGCAAAAC | 0.0585
24 | TATTCTGA | 0.0151
25 | CCCCAAAC | -0.101

Row | Sequence | PBM E-score
26 | AGCATTCC | -0.043
27 | GGATAGTA | 0.206
28 | ATCGTTTA | 0.307
29 | GCCGCTAC | -0.121
30 | AAAGAGAC | -0.0019
31 | AACAGGTG | -0.0949
32 | CCGAAGTC | -0.0348
33 | CAGTTTGA | 0.206
34 | AATAATCA | 0.234
35 | AAAGTTGT | 0.302
36 | AAATAGTG | 0.292
37 | GAAATTAA | 0.294
38 | AACAATAT | 0.375
39 | AATGATAG | 0.215
40 | AATCACCA | 0.295
41 | CCGGATGC | -0.178
42 | ATTTAATA | 0.325
43 | CCCCTTCG | -0.317
44 | GAAGAACC | 0.248
45 | ATGGAAAT | 0.175
46 | GGTGAATA | 0.127
47 | TATTAAAA | 0.312
48 | CGTATTTC | 0.0631
49 | GCGGATGA | 0.0612
50 | TTTTAAAA | 0.073

Row | Sequence | PBM E-score
51 | AAGAATAT | 0.149
52 | AGTGGTCG | -0.159
53 | ATTAACTG | 0.333
54 | AAAATTAA | 0.308
55 | CGAATAGA | -0.0851
56 | ATTATCGA | 0.0687
57 | AATTCCCA | 0.171
58 | ATGGTCAA | 0.198
59 | GGCTGTCA | -0.0424
60 | ATCTACTG | 0.143
61 | AGCCAATA | -0.0344
62 | GAAGAACA | 0.353
63 | ACAGGTGA | 0.0969
64 | ATCTAGAC | 0.107
65 | CACTTATA | 0.176
66 | ATTTCCTA | 0.101
67 | TCCGGAAA | 0.298
68 | ACTAATAG | 0.2
69 | CCCAGTTA | -0.0098
70 | CTCCATGA | 0.0454
71 | CGAGACCC | -0.167
72 | CGGAATAG | 0.126
73 | GGTGAGAC | 0.0001
74 | AAAAATAC | 0.304
75 | GTTGTAGA | 0.00414

Row | Sequence | PBM E-score
76 | ACGGACGT | -0.144
77 | AGTTAGAA | 0.0705
78 | ATAAGGAA | 0.0859
79 | CAAGAACC | 0.137
80 | CCCAGTAC | -0.0948
81 | CGGAATTA | 0.407
82 | AGTCCAAC | -0.12
83 | GCGCACAA | -0.0152
84 | CATGATCC | 0.0454
85 | CACCTCTC | -0.283
86 | AGCCTATA | 0.0186
87 | CGTAATAA | 0.154
88 | ACCTACTC | -0.0816
89 | GCATACTA | 0.0596
90 | GGTTAAAA | 0.0924
91 | CTGAACAG | 0.00549
92 | ACAAAAAT | 0.308
93 | ATGATCCC | 0.244
94 | CTTGGCTC | -0.146
95 | AACTACTC | 0.119
96 | ATCGTTCC | -0.196
97 | ACTATTTC | 0.237
98 | GGGATATA | 0.158
99 | CCTATTAA | 0.139
100 | AAAAGTTC | 0.373

Row | Sequence | PBM E-score
101 | CATATGCA | 0.0648
102 | ACAGAGTC | -0.176
103 | ACATAAGA | 0.293
104 | ATAACGAA | 0.229
105 | TATGTTAA | 0.238
106 | ATTGTTTA | 0.296
107 | ATAATGAT | 0.203
108 | CCGGATAC | -0.0612
109 | ATAATGAA | 0.331
110 | AAATTAGT | 0.206
111 | AAACTGCA | 0.146
112 | ATGATCCG | 0.412
113 | TGTTCTAA | 0.181
114 | AGTTGGAC | -0.0273
115 | ATAAAAGG | -0.0365
116 | TAGGAATA | 0.194
117 | ATTTTTAG | 0.179
118 | ATCGTTAA | 0.24
119 | CATGAGGA | 0.0386
120 | ATATAAAG | 0.211
121 | ATTCATCC | 0.349
122 | CGAGGCAC | -0.109
123 | ATATTAAC | 0.301
124 | GACATTCA | 0.0222
125 | AGTAACTG | 0.0214

Row | Sequence | PBM E-score
126 | AAATAGAC | 0.101
127 | ATCATTAA | 0.313
128 | TAGGTGCA | -0.0741
129 | CTACAGCA | 0.0371
130 | ACAAAGTC | 0.0213
131 | AATTTTCT | 0.145
132 | AACGCTTG | -0.194
133 | AGGATTAG | 0.161
134 | CTCTCTCC | -0.21
135 | TCGTCCAA | 0.0311
136 | GGAATTCA | 0.288
137 | CTGCCCAC | -0.165
138 | ATTCCGAA | 0.32
139 | AGGACGGC | -0.235
140 | ATCCGGAG | 0.143
141 | TCGGAAAA | 0.424
142 | TGATAACA | 0.176
143 | GCTTATAA | 0.147
144 | GTCCACAA | 0.0077
145 | AGCTCTGC | -0.255
146 | ATACAATA | 0.332
147 | ATCTTTGG | 0.0693
148 | AAACGATA | 0.213
149 | AGGTTACC | 0.0897
150 | TGCTACCA | -0.0533

Row | Sequence | PBM E-score
151 | AACCCAGT | -0.102
152 | AGGGATTA | 0.187
153 | ATTAATTC | 0.291
154 | GCAATATA | 0.123
155 | AAACGTTC | 0.0667
156 | AAATAAGA | 0.16
157 | ACATGTTA | 0.289
158 | GAGACACC | -0.216
159 | ACATGACC | -0.186
160 | AGTTATTC | 0.345
161 | AACAAGAT | 0.221
162 | CGGATATA | 0.345
163 | GAATAATC | 0.379
164 | CCTGCTCA | -0.156
165 | GTAATGGA | 0.163
166 | ACAGAAGA | 0.0639
167 | ACTTGTTC | 0.25
168 | ATTATCTG | 0.218
169 | ACACCAGA | 0.059
170 | CAGAAAAA | 0.0895
171 | GAAAACCC | -0.0428
172 | GATATTCC | 0.417
173 | TAAACTTA | 0.166
174 | GCCGTTTA | 0.0411
175 | TACAAGCA | 0.189

Row | Sequence | PBM E-score
176 | CGGGGTAG | -0.177
177 | GGTTCTGA | -0.0472
178 | AGGAAAAT | 0.379
179 | GCCGGTTA | -0.0903
180 | AATTAAAT | 0.276
181 | ACATTATC | 0.219
182 | CGAAGCTC | -0.147
183 | AGCGTCCA | -0.13
184 | ATATTCCA | 0.395
185 | AAAACTAT | 0.217
186 | ACAATCCC | 0.0235
187 | ACTAGTCG | -0.166
188 | ATATTTTG | 0.234
189 | AATCAAAA | 0.225
190 | CGTCAAAA | 0.108
191 | CTAAGGGA | 0.0981
192 | CTTATCCC | -0.16
193 | GTGTAAAC | -0.00524
194 | AGAAAATA | 0.314
195 | GTGTTTGA | 0.191
196 | CTTTATTA | 0.191
197 | ATAATCCA | 0.327
198 | CTCTGCTC | -0.16
199 | CGTCTGGC | 0.0541
200 | CTAATAAA | 0.28

Row | Sequence | PBM E-score
201 | TATTGGCA | 0.0828
202 | GGAATTCC | -0.236
203 | GGAACACA | 0.149
204 | AGACAGGA | 0.246
205 | AAACTAGG | 0.0193
206 | CAATATTC | 0.219
207 | CAAATCCG | 0.0419
208 | CACCTTAC | -0.00385
209 | CTTAACTC | 0.0941
210 | ATTGAGTA | 0.29
211 | AATTGTCC | 0.163
212 | CGATCTAC | -0.0159
213 | AAATATCA | 0.252
214 | ATTATACA | 0.222
215 | GGCGTGAC | -0.141
216 | ATGTATTA | 0.293
217 | GATGATCC | 0.4
218 | ATTTCCGG | 0.298
219 | ACCATCAA | 0.137
220 | CCTAAATC | 0.0625
221 | GATTCCGA | 0.129
222 | GTAATAAA | 0.198
